Assay results reported in PubChem BioAssay (NCI).
This is part of a sample that, as a whole, favours compounds with a hit. Of some 83,000 tested, about 20% had one in any assay.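 Compound tested at a single concentration for 48 hours in 96-well plates; a percent growth value below 10 was scored as active.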 Activity calls are given as the source filed them.

How the values were obtained:
Assay in all cases: NCI-60 one-dose screen, 48 h (100 = growth as untreated, 0 = no growth, -100 = all killed)
HCT-15 colon = settings: 10 µM unless noted
HT29 colon = settings: 10 µM unless noted
SNB-75 CNS = settings: 10 µM unless noted
SNB-19 CNS = settings: 10 µM unless noted
U251 CNS = settings: 10 µM unless noted
PC-3 prostate = settings: 10 µM unless noted
SK-MEL-5 melanoma = settings: 10 µM unless noted
UACC-62 melanoma = settings: 10 µM unless noted
LOX IMVI melanoma = settings: 10 µM unless noted
SK-MEL-2 melanoma = settings: 10 µM unless noted
EKVX NSCLC = settings: 10 µM unless noted
SN12C renal = settings: 10 µM unless noted
UO-31 renal = settings: 10 µM unless noted
TK-10 renal = settings: 10 µM unless noted
ACHN renal = settings: 10 µM unless noted
A498 renal = settings: 10 µM unless noted
CCRF-CEM leukemia = settings: 10 µM unless noted
MOLT-4 leukemia = settings: 10 µM unless noted
SK-MEL-28 melanoma = settings: 10 µM unless noted
CAKI-1 renal = settings: 10 µM

Measured: growth

C=C1C(=O)O[C@H]2[C@H]1CC/C(COC(=O)c1ccc(C#N)cc1)=C\CC[C@@]1(C)O[C@@H]21
inactive: SNB-75 CNS 77.3% | SNB-19 CNS 47.7% | U251 CNS 40.6% | PC-3 prostate 50.6% | SK-MEL-5 melanoma 42.9% | SK-MEL-2 melanoma 37.9% | EKVX NSCLC 16% | SN12C renal 17.4% | TK-10 renal 40.2% | A498 renal 99.7%
active: HCT-15 colon -7.25% | HT29 colon -4.64% | UACC-62 melanoma -25.2% | LOX IMVI melanoma -81.4% | UO-31 renal -1.25% | ACHN renal 0.811% | CCRF-CEM leukemia -25.8% | MOLT-4 leukemia -29.3%

COc1cc2ncn3c(=O)c4c5c(sc4nc3c2cc1OC)CCCCC5
inactive: HCT-15 colon 107% | HT29 colon 112% | SNB-75 CNS 73.2% | SNB-19 CNS 102% | U251 CNS 102% | PC-3 prostate 90.9% | SK-MEL-5 melanoma 94.9% | UACC-62 melanoma 93.7% | LOX IMVI melanoma 88.2% | SK-MEL-28 melanoma 107% | EKVX NSCLC 87.9% | SN12C renal 105% | UO-31 renal 92.5% | ACHN renal 94% | A498 renal 90.9% | CCRF-CEM leukemia 103% | MOLT-4 leukemia 106%

CCCCOc1c(N)cc(Cl)cc1C(=O)OCCN(CC)CC
inactive: HCT-15 colon 111% | HT29 colon 74.8% | SNB-75 CNS 101% | SNB-19 CNS 101% | U251 CNS 90.1% | PC-3 prostate 80.9% | SK-MEL-5 melanoma 102% | UACC-62 melanoma 96.7% | LOX IMVI melanoma 103% | SK-MEL-28 melanoma 114% | EKVX NSCLC 104% | SN12C renal 97% | UO-31 renal 82.3% | TK-10 renal 94.3% | A498 renal 80.1% | CCRF-CEM leukemia 72.6% | MOLT-4 leukemia 58.4%

Cc1cccc[n+]1CCC[n+]1ccccc1C
inactive: HCT-15 colon 96.7% | HT29 colon 94.1% | SNB-75 CNS 103% | SNB-19 CNS 111% | U251 CNS 101% | PC-3 prostate 95.4% | SK-MEL-5 melanoma 101% | UACC-62 melanoma 109% | LOX IMVI melanoma 96.9% | SK-MEL-28 melanoma 103% | EKVX NSCLC 94.6% | SN12C renal 101% | UO-31 renal 99% | TK-10 renal 88% | ACHN renal 109% | A498 renal 109% | CCRF-CEM leukemia 99.6% | MOLT-4 leukemia 86.1%

COc1ccc(-c2nn(-c3ccc(NC(=O)Nc4cc(C(F)(F)F)cc(C(F)(F)F)c4)cc3)cc2-c2ccncc2)cc1Cl
active: HCT-15 colon 9.81% | PC-3 prostate 3.33% | SK-MEL-5 melanoma 9.61% | CAKI-1 renal 5.4% | A498 renal 0.688% | CCRF-CEM leukemia 9.25% | MOLT-4 leukemia 6.78%
inactive: HT29 colon 11.7% | SNB-75 CNS 34.4% | SNB-19 CNS 31.5% | U251 CNS 11.8% | UACC-62 melanoma 15.6% | LOX IMVI melanoma 15% | SK-MEL-28 melanoma 30.1% | EKVX NSCLC 21.7% | SN12C renal 17.2% | UO-31 renal 13.3% | ACHN renal 18.5%

CCN(CC)CCNC(=O)c1c(C)[nH]c(/C=C2\C(=O)Nc3cc(NC(=O)NC(=O)c4ccc(OC)cc4F)ccc32)c1C
inactive: HCT-15 colon 72.7% | HT29 colon 31.7% | SNB-75 CNS 94% | SNB-19 CNS 92.4% | U251 CNS 92.8% | PC-3 prostate 86.8% | SK-MEL-5 melanoma 85.3% | UACC-62 melanoma 104% | LOX IMVI melanoma 97% | SK-MEL-28 melanoma 99.7% | EKVX NSCLC 114% | SN12C renal 97.3% | UO-31 renal 96.2% | ACHN renal 38.2% | A498 renal 77.6% | CCRF-CEM leukemia 42.4% | MOLT-4 leukemia 38.2%

COc1ccc(C(=O)Cn2cnc3c(Nc4cc(C(=O)Nc5ccc(N6CCN(CCO)CC6)cc5)ccc4C)ncnc32)cc1
inactive: HCT-15 colon 102% | HT29 colon 101% | SNB-75 CNS 79.4% | SNB-19 CNS 108% | U251 CNS 105% | PC-3 prostate 105% | SK-MEL-5 melanoma 102% | LOX IMVI melanoma 94.2% | SK-MEL-28 melanoma 105% | SK-MEL-2 melanoma 100% | EKVX NSCLC 99% | SN12C renal 104% | UO-31 renal 87.6% | TK-10 renal 102% | A498 renal 111% | CCRF-CEM leukemia 105% | MOLT-4 leukemia 90%

O=C(Nc1ccc(-n2ccc3c(NC(=O)c4ccccc4)ncnc32)cc1)Nc1ccc(Cl)c(Cl)c1
active: HCT-15 colon 0.689% | HT29 colon -58.2% | SNB-75 CNS -5.84% | U251 CNS -58.6% | PC-3 prostate -52.3% | UO-31 renal 9.15% | CCRF-CEM leukemia -10.2%
inactive: SNB-19 CNS 15.6% | SK-MEL-5 melanoma 13.7% | UACC-62 melanoma 48.5% | LOX IMVI melanoma 45.5% | SK-MEL-2 melanoma 11.7% | EKVX NSCLC 27.3% | SN12C renal 15.8% | ACHN renal 27.8% | CAKI-1 renal 30.8% | A498 renal 90.5% | MOLT-4 leukemia 28.7%

CC(C)C1(C(C)C)NC(=O)NC1=O
inactive: HCT-15 colon 110% | HT29 colon 103% | SNB-75 CNS 94.5% | SNB-19 CNS 101% | U251 CNS 103% | PC-3 prostate 93.3% | SK-MEL-5 melanoma 91.5% | UACC-62 melanoma 106% | LOX IMVI melanoma 102% | SK-MEL-2 melanoma 108% | EKVX NSCLC 92.7% | SN12C renal 99% | UO-31 renal 78.4% | ACHN renal 106% | CAKI-1 renal 88.9% | A498 renal 93.8% | CCRF-CEM leukemia 93.7% | MOLT-4 leukemia 97.6%

CC(C)(CCN=C(N)Nc1ccccn1)c1ccc(C(F)(F)F)cc1
active: HCT-15 colon 9.42% | HT29 colon -14.8% | U251 CNS -17% | SK-MEL-5 melanoma -91.4% | LOX IMVI melanoma 5.15% | SK-MEL-28 melanoma -30.9% | CCRF-CEM leukemia 7.26% | MOLT-4 leukemia -15.6%
inactive: SNB-75 CNS 48.3% | SNB-19 CNS 37.2% | PC-3 prostate 19.7% | SK-MEL-2 melanoma 38.5% | EKVX NSCLC 21.6% | SN12C renal 23.9% | UO-31 renal 14.4% | TK-10 renal 37% | A498 renal 57.2%

Nc1n[nH]c2cccc(C#Cc3cccc(NC(=O)c4cccc(C(F)(F)F)c4)c3)c12
inactive: HCT-15 colon 30.2% | HT29 colon 13.3% | SNB-75 CNS 30.5% | SNB-19 CNS 80.1% | U251 CNS 49.4% | PC-3 prostate 39.9% | SK-MEL-5 melanoma 43.9% | UACC-62 melanoma 26.1% | EKVX NSCLC 65.4% | SN12C renal 40.7% | TK-10 renal 41% | ACHN renal 28.6% | A498 renal 14.9% | CCRF-CEM leukemia 28.8% | MOLT-4 leukemia 27.3%
active: LOX IMVI melanoma 2.44% | SK-MEL-2 melanoma 8.52%

CCOC(=O)c1noc2c1CCc1c-2cn(Cc2ccc(OC)cc2)c1-c1cc(OC)c(OC)c(OC)c1
active: HT29 colon 4.06%
inactive: HCT-15 colon 23.5% | SNB-75 CNS 14% | SNB-19 CNS 24.4% | U251 CNS 18.4% | PC-3 prostate 25.3% | SK-MEL-5 melanoma 16.9% | LOX IMVI melanoma 42.3% | SK-MEL-28 melanoma 58.1% | SK-MEL-2 melanoma 35.4% | EKVX NSCLC 48.6% | SN12C renal 44.7% | UO-31 renal 30.9% | TK-10 renal 68.8% | A498 renal 56.2% | CCRF-CEM leukemia 15% | MOLT-4 leukemia 18.5%

c1ccc(OCC[P+](c2ccccc2)(c2ccccc2)c2ccccc2)cc1
active: SK-MEL-5 melanoma -40.1% | LOX IMVI melanoma 2.69% | SK-MEL-2 melanoma -16.2%
inactive: HCT-15 colon 78% | HT29 colon 13% | SNB-75 CNS 16.5% | SNB-19 CNS 21.5% | U251 CNS 14.8% | PC-3 prostate 11.8% | SK-MEL-28 melanoma 26.1% | EKVX NSCLC 26.3% | SN12C renal 29.8% | UO-31 renal 63.5% | TK-10 renal 40.2% | ACHN renal 60.5% | A498 renal 74.2% | MOLT-4 leukemia 34.8%

CN(C)C(=O)Nc1nc2cc(Cl)c(Cl)cc2[nH]1
inactive: HCT-15 colon 26.1% | SNB-75 CNS 14.7% | SNB-19 CNS 27% | U251 CNS 25.6% | PC-3 prostate 18.9% | SK-MEL-5 melanoma 19% | LOX IMVI melanoma 47.8% | SK-MEL-28 melanoma 73.4% | EKVX NSCLC 57.7% | SN12C renal 51% | UO-31 renal 20.4% | TK-10 renal 30.7% | ACHN renal 52.6% | A498 renal 46.7% | CCRF-CEM leukemia 10.3%
active: HT29 colon 5.63% | SK-MEL-2 melanoma -14.7% | MOLT-4 leukemia 8.26%

O=C(O)c1ccc(-c2nn(-c3ccc(C(=O)O)cc3)cc2/C=N/Nc2c(F)c(F)cc(F)c2F)cc1
inactive: HCT-15 colon 107% | HT29 colon 99.6% | SNB-75 CNS 105% | SNB-19 CNS 110% | U251 CNS 104% | PC-3 prostate 101% | SK-MEL-5 melanoma 107% | LOX IMVI melanoma 100% | SK-MEL-28 melanoma 104% | SK-MEL-2 melanoma 99.1% | EKVX NSCLC 103% | SN12C renal 107% | UO-31 renal 92.4% | A498 renal 115% | CCRF-CEM leukemia 97.9% | MOLT-4 leukemia 92.8%

C=CC(C)(O)CCC1C(=C)CCC2C(C)(C)CCCC12C (configuration not stated)
inactive: HCT-15 colon 97.3% | HT29 colon 70.1% | SNB-75 CNS 91.3% | SNB-19 CNS 111% | U251 CNS 104% | PC-3 prostate 112% | SK-MEL-5 melanoma 107% | LOX IMVI melanoma 97.2% | SK-MEL-28 melanoma 101% | SK-MEL-2 melanoma 92.2% | EKVX NSCLC 96.7% | SN12C renal 108% | UO-31 renal 90.3% | TK-10 renal 83.3% | A498 renal 106% | CCRF-CEM leukemia 124% | MOLT-4 leukemia 89.9%

c1ccc([Se]CCCN2CCN(CCC[Se]c3ccccc3)CC2)cc1
inactive: HCT-15 colon 90.9% | HT29 colon 96.3% | SNB-75 CNS 100% | SNB-19 CNS 119% | U251 CNS 101% | PC-3 prostate 102% | SK-MEL-5 melanoma 101% | UACC-62 melanoma 92.3% | LOX IMVI melanoma 91.6% | SK-MEL-2 melanoma 121% | SN12C renal 104% | TK-10 renal 129% | ACHN renal 100% | A498 renal 116% | CCRF-CEM leukemia 105% | MOLT-4 leukemia 127%
active: EKVX NSCLC 1.25% | CAKI-1 renal -23.6%

O=c1cc(Cl)[nH]c(=O)[nH]1
inactive: HCT-15 colon 107% | HT29 colon 83.6% | SNB-75 CNS 100% | SNB-19 CNS 107% | U251 CNS 97.5% | PC-3 prostate 98.4% | SK-MEL-5 melanoma 101% | LOX IMVI melanoma 101% | SK-MEL-28 melanoma 105% | SK-MEL-2 melanoma 91.8% | EKVX NSCLC 104% | SN12C renal 107% | UO-31 renal 96.4% | TK-10 renal 98.1% | A498 renal 100% | CCRF-CEM leukemia 111% | MOLT-4 leukemia 88.5%
